Compounds without any hit were thinned out: in the full panel of roughly 79,000, 15% have a hit. A number with no mark means an inactive call. Activity calls are given as the source filed them. Rule as the data show it: active = growth inhibition above about 70%; inactive = the rest. Where a SMILES comes first, the peptide text is derived from it. The star is where a group is joined. Cbz = O=C(OCc1ccccc1)*
Tests used:
[1] = NCI Yeast Anticancer Drug Screen. Data for the rad50 strain (AID 155);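 also: 0% = growth of vehicle-only cultures of the same strain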; conditions: S. cerevisiae rad50 strain growth inhibition; at 50.0 µM; stronger effect = higher value
Summary of the method: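 DNA repair mutant yeast, compound exposure, growth read-out; inhibition is taken relative to vehicle.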

[2] = NCI Yeast Anticancer Drug Screen. Data for the mec2-1 strain (AID 157); conditions: S. cerevisiae mec2-1 strain, at 50.0 µM, stronger effect = higher value
Summary of the method: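 Test agents were screened against the mec2-1 yeast strain, with defined DNA repair or cell cycle alteration. Growth was scored as inhibition against vehicle-only controls.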

[3] = NCI Yeast Anticancer Drug Screen. Data for the sgs1 mgt1 strain (AID 161);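 also: 0% = growth of cultures given vehicle only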; conditions: S. cerevisiae sgs1 mgt1 strain, at 50.0 µM, stronger effect = higher value
Summary of the method: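 Genetically altered yeast, compound exposure, growth inhibition relative to vehicle.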

[4] = NCI Yeast Anticancer Drug Screen. Data for the cln2 rad14 strain (AID 165);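 also: 0% = growth equal to vehicle treated cultures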; conditions: S. cerevisiae cln2 rad14 strain, at 50.0 µM, stronger effect = higher value
Summary of the method: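 Growth of compound-exposed yeast (cln2 rad14 genotype) measured and expressed as inhibition relative to vehicle.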

[5] = NCI Yeast Anticancer Drug Screen. Data for the bub3 strain (AID 167); conditions: S. cerevisiae bub3 mutant strain, at 50.0 µM, stronger effect = higher value
Summary of the method: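 In this screen, a yeast mutant lacking normal mitotic checkpoint function is challenged with compound. Relative growth versus vehicle gives the inhibition value.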

[6] = NCI Yeast Anticancer Drug Screen. Data for the mlh1 rad18 strain (AID 175); conditions: S. cerevisiae mlh1 rad18 strain growth inhibition; at 50.0 µM; stronger effect = higher value
Summary of the method: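 In this whole-cell yeast screen, a strain with altered DNA damage repair is challenged with compound, and its growth is measured against matched vehicle-treated controls.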

## COC(=O)c1c2c(cc3c1CC1(Cc4ccccc4C1=O)C3)CCC2 (configuration not stated)
[1]
  growth inhibition: -23.2%
[2]
  growth inhibition: 5.2%
[3]
  growth inhibition: 14.2%
[4]
  growth inhibition: -17.1%
[5]
  growth inhibition: 9.4%
[6]
  growth inhibition: -39.9%

## NC(=O)Nc1ccc(Cc2ccc(NC(N)=O)cc2)cc1
[1]
  growth inhibition: -15.4%
[2]
  growth inhibition: -26.8%
[3]
  growth inhibition: 10.7%
[4]
  growth inhibition: 10.8%
[5]
  growth inhibition: 12.9%
[6]
  growth inhibition: 12.3%

## CS(=O)(=O)c1[nH]nc2[nH]c(=O)[nH]c(=O)c12
[1]
  growth inhibition: -30.5%
[2]
  growth inhibition: -30.4%
[3]
  growth inhibition: -26.5%
[4]
  growth inhibition: -4.7%
[5]
  growth inhibition: -28.8%
[6]
  growth inhibition: 6.85%

## COc1cc(-c2cc(OC)c(N=N/C(=N/Nc3ccc([N+](=O)[O-])cc3)c3ccc([N+](=O)[O-])cc3)cc2Cl)c(Cl)cc1N=N/C(=N\Nc1ccc([N+](=O)[O-])cc1)c1ccc([N+](=O)[O-])cc1
[1]
  growth inhibition: 7.9%
[2]
  growth inhibition: 9.65%
[3]
  growth inhibition: -5.95%
[4]
  growth inhibition: -21.2%
[5]
  growth inhibition: -14.2%
[6]
  growth inhibition: -13.8%

## Cc1cc(N(CCC#N)S(=O)(=O)c2ccccc2)ccc1C=Nc1ccc(C(=O)O)cc1
[1]
  growth inhibition: -12.2%
[2]
  growth inhibition: -8.35%
[3]
  growth inhibition: -6.15%
[4]
  growth inhibition: -3.8%
[5]
  growth inhibition: 1.85%
[6]
  growth inhibition: -6.85%

## CNc1nc(NC)nc(-c2ccccc2)n1
[1]
  growth inhibition: -25.2%
[2]
  growth inhibition: -16.1%
[3]
  growth inhibition: -26.9%
[4]
  growth inhibition: -55%
[5]
  growth inhibition: -22.6%
[6]
  growth inhibition: -22.9%

## CC(C)CC(NC(=O)C(CO)NC(=O)OCc1ccccc1)C(=O)NC(Cc1ccc(O)cc1)C(N)=O (stereo not drawn) (Cbz-Ser-Leu-Tyr-NH2; configuration not given here)
[1]
  growth inhibition: 47.5%
[2]
  growth inhibition: -8.05%
[3]
  growth inhibition: 27.6%
[4]
  growth inhibition: 4.9%
[5]
  growth inhibition: 3.95%
[6]
  growth inhibition: 13.7%

## CC1OC2=N[C@@H]1C(=O)N[C@@H](C(C)C)C1=N[C@H](C(=O)N[C@@H](C(C)C)C3=N[C@H](C(=O)N[C@@H](C(C)C)C4=N[C@H](C(=O)N[C@H]2C(C)C)C(C)O4)C(C)O3)C(C)O1 (some centres not stated)
[1]
  growth inhibition: 6.9%
[2]
  growth inhibition: 3.55%
[3]
  growth inhibition: 3.55%
[4]
  growth inhibition: 19.1%
[5]
  growth inhibition: 14.8%
[6]
  growth inhibition: 9.55%

## O=[N+]([O-])c1c(F)cc(F)cc1F
[1]
  growth inhibition: -11%
[2]
  growth inhibition: 5.75%
[3]
  growth inhibition: -5.15%
[4]
  growth inhibition: -19.9%
[5]
  growth inhibition: 2.55%
[6]
  growth inhibition: -6.65%

## Cc1[nH]n(C2=NCCN2)c(=O)c1Cc1ccccc1
[1]
  growth inhibition: 4.6%
[2]
  growth inhibition: -6.95%
[3]
  growth inhibition: -24.2%
[4]
  growth inhibition: -26.3%
[5]
  growth inhibition: -10.6%
[6]
  growth inhibition: -61.6%

## CC(C)(C)C(=O)C(Cc1ccccc1)C(=O)C(C)(C)C
[1]
  growth inhibition: 2.6%
[2]
  growth inhibition: -11.8%
[3]
  growth inhibition: 2.15%
[4]
  growth inhibition: 16.8%
[5]
  growth inhibition: 5.45%
[6]
  growth inhibition: -1.95%

## O=c1cc(-c2cccnc2)oc2ccc(Cl)cc12
[1]
  growth inhibition: 59.8%
[2]
  growth inhibition: -2.8%
[3]
  growth inhibition: 7.7%
[4]
  growth inhibition: -33.9%
[5]
  growth inhibition: 11.2%
[6]
  growth inhibition: 5.85%

## CCCC(=O)Oc1ccc(C(=O)OC)cc1
[1]
  growth inhibition: 8.4%
[2]
  growth inhibition: -10.8%
[3]
  growth inhibition: -11.9%
[4]
  growth inhibition: -24.8%
[5]
  growth inhibition: -16.4%
[6]
  growth inhibition: 13.3%

## CCCCn1cnc2ccc3nc(-c4ccccc4)c(-c4ccccc4)nc3c2c1=O
[1]
  growth inhibition: 43.8%
[2]
  growth inhibition: -15.4%
[3]
  growth inhibition: 9.3%
[4]
  growth inhibition: 4.1%
[5]
  growth inhibition: 1.5%
[6]
  growth inhibition: 4.65%

## N#C/C(=C\c1ccccc1)C(=O)Nc1ccccc1
[1]
  growth inhibition: 17.3%
[2]
  growth inhibition: 3.5%
[3]
  growth inhibition: -1.35%
[4]
  growth inhibition: -4.15%
[5]
  growth inhibition: -4.7%
[6]
  growth inhibition: 22.6%

## Nc1nc(=O)n(CCCOc2ccc([N+](=O)[O-])c(Cl)c2)cc1-c1ccc(Cl)c(Cl)c1
[1]
  growth inhibition: -1.2%
[2]
  growth inhibition: -8.2%
[3]
  growth inhibition: -5.4%
[4]
  growth inhibition: -21.4%
[5]
  growth inhibition: -3.15%
[6]
  growth inhibition: 6.2%

## O=S(=O)(O)C1=CC(=N/Cl)/C=CC/1=N\Cl
[1]
  growth inhibition: -25.8%
[2]
  growth inhibition: -23.8%
[3]
  growth inhibition: -14.6%
[4]
  growth inhibition: -4.15%
[5]
  growth inhibition: -42%
[6]
  growth inhibition: -25.2%

## C#CCNCCCn1c(=O)nc2n(-c3ccccc3)c3ccccc3nc-2c1=O
[1]
  growth inhibition: 56%
[2]
  growth inhibition: 19.2%
[3]
  growth inhibition: 27.1%
[4]
  growth inhibition: 29.4%
[5]
  growth inhibition: 0.55%
[6]
  growth inhibition: 43%

## CCOC(=O)c1cc(O)cc(=O)n1C1OC(COC(=O)c2ccccc2)C(OC(=O)c2ccccc2)C1OC(=O)c1ccccc1 (configuration not stated)
[1]
  growth inhibition: 49.5%
[2]
  growth inhibition: -19.4%
[3]
  growth inhibition: 32.6%
[4]
  growth inhibition: 3.35%
[5]
  growth inhibition: -9.15%
[6]
  growth inhibition: -10.8%

## O=C1CCCCCN1
[1]
  growth inhibition: 18.5%
[2]
  growth inhibition: 1.55%
[3]
  growth inhibition: -9.95%
[4]
  growth inhibition: -11.3%
[5]
  growth inhibition: -5.1%
[6]
  growth inhibition: 18.1%

## COc1ccc2c(=O)c(O)c(-c3ccc(OC)c(OC)c3)oc2c1
[1]
  growth inhibition: 12.7%
[2]
  growth inhibition: 5.35%
[3]
  growth inhibition: -18.6%
[4]
  growth inhibition: -9.1%
[5]
  growth inhibition: -1.25%
[6]
  growth inhibition: 18.4%

## CC(=O)On1c(-c2ccccc2-c2nc3ccccc3n2OC(C)=O)nc2ccccc21
[1]
  growth inhibition: 10%
[2]
  growth inhibition: 14.4%
[3]
  growth inhibition: 13.4%
[4]
  growth inhibition: 8.9%
[5]
  growth inhibition: -5.05%
[6]
  growth inhibition: 2.75%

## O=C(O)COc1ccc(C(=O)O)cc1
[1]
  growth inhibition: 5.6%
[2]
  growth inhibition: -19.9%
[3]
  growth inhibition: 3.7%
[4]
  growth inhibition: -53.7%
[5]
  growth inhibition: -23.4%
[6]
  growth inhibition: -6.15%

## COc1cc(C(=O)Nc2ccc(N3CCCCC3)cc2)cc(OC)c1OC
[1]
  growth inhibition: 25.1%
[2]
  growth inhibition: 9.2%
[3]
  growth inhibition: 38.4%
[4]
  growth inhibition: -16.2%
[5]
  growth inhibition: 14.6%
[6]
  growth inhibition: 36.3%

## COC(=O)NC(Nc1ccc(C)cc1)(C(F)(F)F)C(F)(F)F
[1]
  growth inhibition: 11.9%
[2]
  growth inhibition: -8.9%
[3]
  growth inhibition: -39.6%
[4]
  growth inhibition: 5.9%
[5]
  growth inhibition: -2.65%
[6]
  growth inhibition: -4.7%

## O=C1c2ccccc2C(=O)c2c(O)cc([N+](=O)[O-])cc21
[1]
  growth inhibition: 18.2%
[2]
  growth inhibition: 3.05%
[3]
  growth inhibition: 11.7%
[4]
  growth inhibition: 6.05%
[5]
  growth inhibition: 14.2%
[6]
  growth inhibition: -1.5%

## O=C1c2ccccc2C(=O)c2c1oc1c2ccc2ccccc21
[1]
  growth inhibition: -8.15%
[2]
  growth inhibition: 7%
[3]
  growth inhibition: -4.35%
[4]
  growth inhibition: -16.1%
[5]
  growth inhibition: -5.25%
[6]
  growth inhibition: 8.5%

## O=C(O)c1c(Br)c(Br)c(Br)c(Br)c1C(=O)Nc1ccc([N+](=O)[O-])cc1
[1]
  growth inhibition: -14.6%
[2]
  growth inhibition: 2.65%
[3]
  growth inhibition: 3.35%
[4]
  growth inhibition: 4.75%
[5]
  growth inhibition: 3.15%
[6]
  growth inhibition: -1.05%

## c1ccc(Sc2cccc3c(-c4ccccc4)c4cccc5c4c(c23)C[S+]5c2ccccc2)cc1 (configuration not stated)
[1]
  growth inhibition: 98.5% (active)
[2]
  growth inhibition: 99.1% (active)
[3]
  growth inhibition: 99.2% (active)
[4]
  growth inhibition: 98.5% (active)
[5]
  growth inhibition: 98.6% (active)
[6]
  growth inhibition: 98.8% (active)

## O=C1C2C3C=CC(C2C(=O)N1CCl)C1C2C(=O)N(CCl)C(=O)C2C31 (configuration not stated)
[1]
  growth inhibition: 4.2%
[2]
  growth inhibition: 21.1%
[3]
  growth inhibition: 7.85%
[4]
  growth inhibition: -5.85%
[5]
  growth inhibition: 13.6%
[6]
  growth inhibition: 18.7%

## CC(C)=C1CCC(CN(C)C)C1=O (configuration not stated)
[1]
  growth inhibition: 30.4%
[2]
  growth inhibition: 4.7%
[3]
  growth inhibition: 35%
[4]
  growth inhibition: 5.35%
[5]
  growth inhibition: -18.9%
[6]
  growth inhibition: 7.55%

## CC1CCC(=O)NCCCCC(=O)N1 (configuration not stated)
[1]
  growth inhibition: 22.9%
[2]
  growth inhibition: 1.85%
[3]
  growth inhibition: 25.3%
[4]
  growth inhibition: 15.6%
[5]
  growth inhibition: 3.45%
[6]
  growth inhibition: 26.6%

## COc1cc(OC)c2nc3ccccc3c(NCCC[N+](C)(C)[O-])c2c1[N+](=O)[O-]
[1]
  growth inhibition: 7.65%
[2]
  growth inhibition: -33.6%
[3]
  growth inhibition: -12.9%
[4]
  growth inhibition: -22.2%
[5]
  growth inhibition: -14.2%
[6]
  growth inhibition: -17.8%

## Cc1cc(Cl)ccc1C(=O)O
[1]
  growth inhibition: -0.9%
[2]
  growth inhibition: 9.7%
[3]
  growth inhibition: 13.3%
[4]
  growth inhibition: 1.35%
[5]
  growth inhibition: -12.8%
[6]
  growth inhibition: 20.2%

## O=C1c2ccccc2C(=O)N1CNc1ccccc1Cl
[1]
  growth inhibition: 27.8%
[2]
  growth inhibition: 8.95%
[3]
  growth inhibition: 23.2%
[4]
  growth inhibition: 18.2%
[5]
  growth inhibition: 18.2%
[6]
  growth inhibition: 17.3%

## CCOc1ccc(NC(=O)CC2SC(N)=NC2=O)cc1 (configuration not stated)
[1]
  growth inhibition: -15.2%
[2]
  growth inhibition: -35.5%
[3]
  growth inhibition: -1.9%
[4]
  growth inhibition: 8.5%
[5]
  growth inhibition: -2.8%
[6]
  growth inhibition: -0.6%

## CCN(CC)CCOC(=O)CCC(C)=O
[1]
  growth inhibition: 6.35%
[2]
  growth inhibition: -31.5%
[3]
  growth inhibition: -7.65%
[4]
  growth inhibition: 0.8%
[5]
  growth inhibition: -9.1%
[6]
  growth inhibition: 7.45%

Reference: PubChem BioAssay (NCI)
